The whole screen tested about 400,000 compounds, of which about 2,100 (0.53%) were called active. Inconclusive results (about 14%) are left out. The rule behind the calls is not given here. The list comes from a sample in which actives are over-represented; it also holds similar structures and randomly drawn compounds.
Target: Ataxin-2 (Homo sapiens) (UniProt Q99700)
Test: qHTS for Inhibitors of ATXN expression.
Assay type: functional

Sequence of Ataxin-2 (Homo sapiens) (Q99700 whole entry): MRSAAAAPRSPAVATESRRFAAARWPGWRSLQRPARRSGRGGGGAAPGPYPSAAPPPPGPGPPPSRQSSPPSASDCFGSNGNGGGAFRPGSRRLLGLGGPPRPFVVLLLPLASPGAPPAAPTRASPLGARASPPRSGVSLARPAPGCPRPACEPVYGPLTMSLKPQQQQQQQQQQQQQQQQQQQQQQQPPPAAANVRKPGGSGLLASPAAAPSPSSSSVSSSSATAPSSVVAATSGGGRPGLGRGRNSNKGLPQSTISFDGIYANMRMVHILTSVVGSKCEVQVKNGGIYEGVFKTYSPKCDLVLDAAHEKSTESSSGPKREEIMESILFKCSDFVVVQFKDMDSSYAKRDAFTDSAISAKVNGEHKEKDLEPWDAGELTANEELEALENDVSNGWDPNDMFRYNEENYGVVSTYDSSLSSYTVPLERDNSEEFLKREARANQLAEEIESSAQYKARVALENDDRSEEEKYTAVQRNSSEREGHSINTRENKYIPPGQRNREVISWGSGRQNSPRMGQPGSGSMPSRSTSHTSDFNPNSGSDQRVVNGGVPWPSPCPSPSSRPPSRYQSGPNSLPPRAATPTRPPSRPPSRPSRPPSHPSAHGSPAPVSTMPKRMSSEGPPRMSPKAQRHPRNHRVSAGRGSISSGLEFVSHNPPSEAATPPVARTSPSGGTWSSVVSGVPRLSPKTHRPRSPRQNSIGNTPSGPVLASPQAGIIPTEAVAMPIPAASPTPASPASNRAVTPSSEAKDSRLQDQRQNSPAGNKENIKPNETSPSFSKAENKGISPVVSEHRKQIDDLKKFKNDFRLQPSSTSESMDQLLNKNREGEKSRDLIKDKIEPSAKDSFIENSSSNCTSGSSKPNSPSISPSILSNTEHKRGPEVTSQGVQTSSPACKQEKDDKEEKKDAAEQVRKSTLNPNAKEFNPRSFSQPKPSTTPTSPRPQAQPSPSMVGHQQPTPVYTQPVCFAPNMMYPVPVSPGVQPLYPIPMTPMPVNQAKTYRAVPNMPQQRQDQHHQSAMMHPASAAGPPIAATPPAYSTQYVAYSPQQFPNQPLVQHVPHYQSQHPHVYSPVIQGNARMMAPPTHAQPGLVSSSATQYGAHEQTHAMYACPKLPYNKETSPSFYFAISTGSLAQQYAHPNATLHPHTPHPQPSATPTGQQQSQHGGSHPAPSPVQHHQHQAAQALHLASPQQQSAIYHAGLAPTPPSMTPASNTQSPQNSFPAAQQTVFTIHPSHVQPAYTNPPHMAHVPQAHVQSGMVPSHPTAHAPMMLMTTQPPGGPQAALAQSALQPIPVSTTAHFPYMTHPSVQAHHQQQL

SMILES	Potency
COc1ccc(-c2nn(-c3ccccc3)cc2/C=N/N2C(=O)CSC2=S)cc1	39.8 µM (active)
O=C(CCc1ccccc1)NC(=S)Nc1ccccc1Br	inactive
CCOC(=O)c1c(C)[nH]c(C(=O)COC(=O)CCNS(=O)(=O)c2ccc(NC(C)=O)cc2)c1C	inactive
COc1ccc(CN=C(Nc2ccccc2)SC2CC(=O)NC2=O)cc1 (stereo not given)	inactive
CCn1cnc2c1c(=O)n(CC(=O)NN)c(=O)n2Cc1ccccc1	inactive
CCOC(=O)c1c(N)n(CCOC(=O)c2cccs2)c2nc3ccccc3nc12	inactive
O=C(NN=C1CCCC1)c1[nH]c2ccc(Cl)cc2c1-c1ccccc1	inactive
CCCCCc1cc(=O)oc2c(C(CCN3CCCC3)c3cc(OC)c(OC)c(OC)c3)c(OC)cc(OC)c12 (stereo not given)	35.5 µM (active)
CCOc1ccc(C2C(C#N)=C(N)Oc3cc(O)ccc32)cc1OCC (stereo not given)	inactive
Cc1ccc(-n2c(=O)c(C#N)cc3c(=O)n4ccccc4nc32)cc1	inactive
CC(C)=CCc1c(O)c(CC=C(C)C)c2occ(-c3ccc(O)cc3)c(=O)c2c1O	39.8 µM (active)
CCCCN(C)S(=O)(=O)c1ccc(C(=O)Nc2sc3c(c2C(=O)OCC)CCN(C(C)C)C3)cc1	inactive
CCc1nnc(NC(=O)CSc2n[nH]c3c4ccccc4nc-3n2)s1	inactive
O=[N+]([O-])c1ccc(Cl)cc1N/N=C/c1ccncc1	inactive
Nc1nnnn1/N=C/c1cc(Cl)cc(Cl)c1O	inactive
CCCCc1c(-c2ccccc2)ncn1CCc1ccccc1OC	35.5 µM (active)
N#CC12COC3(CCCCC3C1(C#N)C#N)OC2=N (stereo not given)	inactive
Cc1c(CCC(=O)NCCCN2CCCC2=O)c(=O)oc2cc(O)ccc12	inactive
NNc1ncnc2sc3c(c12)CCC3	inactive
Cc1cccc(NC2=NC(=O)/C(=C/c3cccnc3)S2)c1	inactive
C/C(=N/OC(=O)C1CC1)c1cc(-c2ccc(Cl)cc2)no1	inactive
COc1ccc2c(c1)CCc1cn3nc(C)cc3nc1-2	inactive
O=C(Nc1ccc2c(c1)OCO2)c1sc2cc(Cl)ccc2c1Cl	inactive
COc1ccc(NC(=O)CSc2ccc3c4c(cccc24)C(=O)c2ccccc2-3)cc1	22.4 µM (active)

SMILES	Potency
O=c1oc2ccccc2n1CCn1c2ccccc2c2nc3ccccc3nc21	44.7 µM (active)
CCN(CC)c1ccc2c(C)c(CN3CCOCC3)c(=O)oc2c1	inactive
CCOc1ccc(C(=O)c2oc3ccccc3c2NC(=O)c2cc(-c3ccccc3)on2)cc1	inactive
CC[C@@H]1C(c2ccccc2)=NN(c2ccccc2)[C@H]1C(=O)N1CCOC1=O	inactive
CCCN(CC(=O)Nc1ccc(F)c(F)c1F)C(=O)CN1C(=O)NC2(CCCCC2)C1=O	inactive
Cc1nc2ccccc2n1/N=C/c1ccc([N+](=O)[O-])s1	23.8 µM (active)
C[C@]12c3[nH]c4ccc(Cl)cc4c3CCN1C(=O)[C@@H](CC(=O)NCc1cccc(C(F)(F)F)c1)C[C@@H]2C(=O)N1CCCCC1	35.5 µM (active)
CCOCCCn1c(=N)c(C(N)=S)cc2c(=O)n3cccc(C)c3nc21	inactive
O=C(Cc1c(F)cccc1Cl)N(Cc1ccccc1)c1ccccn1	inactive
Cc1cc(S(=O)(=O)c2cc3ccc(O)c(C)c3oc2=O)ccc1F	inactive
CCc1cc2c(COC(=O)c3cccc(S(C)(=O)=O)c3)cc(=O)oc2cc1O	inactive
CC(C)OCCCNC(=O)CN1C(=O)c2cccc3cccc1c23	inactive
COc1cc2c3nnc(-c4ccccc4)c-3cn(Cc3ccccc3F)c2cc1OC	inactive
COc1ccc2nc(NCCCNC(=O)c3cc(OC)c(OC)c(OC)c3)c(C#N)cc2c1	inactive
CCc1ccc(OCC(=O)NC(N=C(S)Nc2ccc(Cl)cc2)C(Cl)(Cl)Cl)cc1 (stereo not given)	39.8 µM (active)
C=Cn1cc[n+](CC(=O)c2ccc(Br)cc2)c1	inactive
CCOC(=O)CSC1=N/C(=C/c2ccc(-n3cncn3)cc2)C(=O)N1C(C)=O	inactive
N#Cc1cc2c(=O)n3ccccc3nc2n(CCCN2CCOCC2)c1=O	inactive
Brc1ccc(N/N=C(/N=Nc2nn[nH]n2)c2ccccc2)cc1	35.5 µM (active)
COCCCn1c(=O)/c(=C\c2ccc(OC(F)F)c(OC)c2)s/c1=C(/C#N)C(N)=O	inactive
CC(C)c1ccc(NC(=O)c2cc(S(=O)(=O)NCc3ccccc3Cl)ccc2F)cc1	28.2 µM (active)
Nc1c(C(=O)NCc2ccccc2)c2nc3ccccc3nc2n1CCCN1CCOCC1	inactive
COCCCNC(=O)c1c(N)n(-c2cccc(S(N)(=O)=O)c2)c2nc3ccccc3nc12	inactive
Oc1ncnc(O)c1C(c1ccc(F)cc1)c1c(O)ncnc1O	inactive

SMILES	Potency
N#CC(C#N)=Cc1cnc(O)c(C#N)c1Nc1ccccc1	inactive
CCN(CC)C(=O)[C@H]1CC(CC(=O)NCC23C[C@H]4C[C@@H](C2)C[C@@H](C3)C4)C(=O)N2CCc3c([nH]c4ccccc34)[C@]12C (stereo not given in full)	39.8 µM (active)
Cc1cc(N2CCN(C)CC2)nc2ccc(NC(=O)Nc3cccc(Cl)c3)cc12	31.6 µM (active)
O=C(CN1C(=O)CCC1=O)Nc1nc(-c2ccc3ccccc3c2)cs1	inactive
CNC(=S)N/N=C(\C)c1ccc2c(c1)OCO2	44.7 µM (active)
O=C(NC(c1ccc(F)cc1)c1ccc2ccccc2n1)C1CCN(CCOc2ccc(Cl)cc2Cl)CC1 (stereo not given)	22.4 µM (active)
COCC(=O)N(CCN(C)C)Cc1cc2cc3c(cc2nc1Cl)OCO3	inactive
Cc1ccc(OCC(=O)N(Cc2ccco2)C2CCS(=O)(=O)C2)cc1C (stereo not given)	inactive
Cc1ccc2nc3c(cc(C(=O)NC4CCS(=O)(=O)C4)n3Cc3ccccc3)c(=O)n2c1 (stereo not given)	inactive
COc1ccc(CN2CCN(CC3CC3)CC2CCO)c(C)c1C (stereo not given)	inactive
CCN1C/C(=C/c2ccc(N3CCOCC3)cc2)C(=O)/C(=C/c2ccc(N3CCOCC3)cc2)C1	25.1 µM (active)
CC(C)CN1C(=O)/C(=C/c2c[nH]nc2-c2ccccc2)SC1=S	39.8 µM (active)
COc1ccc(/C=C/C(=O)c2ccccc2)cc1Cn1nnc2ccccc21	39.8 µM (active)
CC(=O)Nc1nnc(COc2ccc(Cl)cc2)s1	inactive
COc1cccc(C(=O)Nc2nnc(-c3ccc(Cl)cc3)o2)c1	35.5 µM (active)
O=[N+]([O-])c1cncc([N+](=O)[O-])c1Nc1cccc(O)c1	22.4 µM (active)
CN(C(=O)COC(=O)c1nc(Cl)c(Cl)c(Cl)c1Cl)C1CCS(=O)(=O)C1 (stereo not given)	33.6 µM (active)
CSCCC1NC(=O)N(CC(=O)Nc2ccc(Br)cc2Br)C1=O (stereo not given)	inactive
CC(C)(C)c1ccccc1NC(=O)c1cnn2c(C(F)F)cc(-c3ccccc3)nc12	inactive
O=C1C=CC(=O)N1c1ccc(N2CCCCC2)cc1	39.8 µM (active)
O=C(OCCOc1cccc(Cl)c1)c1ccc2ncsc2c1	inactive
CC(=O)c1c(C)oc2ccc(N(C(C)=O)S(=O)(=O)c3ccc(Cl)c([N+](=O)[O-])c3)cc12	31.6 µM (active)
O=S(=O)(c1ccc(N2CCC(c3ccc(Cl)cc3)=N2)cc1)N(CCO)CCO	inactive
Cc1c(/N=C2\C=CC(=O)c3ccccc32)c(=O)n(-c2ccccc2)n1C	inactive

SMILES	Potency
NC(=NOC(=O)Cc1ccccc1[N+](=O)[O-])c1cccc(Br)c1	inactive
C[C@H]1CN([C@@H](C)CO)C(=O)c2cccc(NC(=O)Nc3ccc(C(F)(F)F)cc3)c2O[C@@H]1CN(C)S(=O)(=O)c1ccc(Cl)cc1	25.1 µM (active)
C[C@H](CO)N1C[C@H](C)[C@@H](CN(C)C(=O)Nc2ccccc2)Oc2c(NC(=O)Nc3ccc(C(F)(F)F)cc3)cccc2C1=O	39.8 µM (active)
CN1C(=O)/C(=N\C2CCCCC2)c2c3ccccc3c(O)c3cccc1c23	inactive
COc1ccc(C)cc1NCc1ccc([N+](=O)[O-])cc1	inactive
Oc1ccc(/C=C/c2ccc3ccccc3n2)cc1	inactive
CCN1C(c2ccccc2)=C(c2ccccc2)S/C1=C\C=C1/SC(=S)N(C)C1=O	22.4 µM (active)
CCC(C)(C)c1ccc(OCCCC[n+]2cccc(C)c2C)c(C(C)(C)CC)c1	31.6 µM (active)
CC1=C(C(=O)N2CCCCCC2)CC(CC(=O)NCCCCc2ccccc2)C(=O)N1Cc1ccccc1 (stereo not given)	35.5 µM (active)
C(=NOCc1ccccc1)c1ccccn1	inactive
CCCn1nc(NC(=O)c2ccco2)c2cc3ccc(C)cc3nc21	inactive
CCC1Cc2c(nc(N)c3c(N)nc(N4CCCCC4)c(C#N)c23)O1 (stereo not given)	inactive
COc1ccc(OC)c2sc(NC(=O)c3ccc(Cl)s3)nc12	inactive
COc1cc2c(cc1OC)CN(S(=O)(=O)c1ccccc1F)CC2	inactive
CCc1cc(=O)oc2c(CNCc3ccc(OC)cc3OC)c(O)c(Cl)cc12	inactive
Cc1ccc(C(=O)COC(=O)c2cccc(NC(=O)c3ccc(Cl)cc3Cl)c2)cc1	35.5 µM (active)
O=C(O)c1ccc(Nc2nc(-c3cc4ccccc4oc3=O)cs2)cc1O	inactive
COCCNC(=O)c1ccc(Cn2c(SCC(N)=O)nc3ccccc3c2=O)cc1	inactive
COc1ccc(/C=C/C(=O)c2ccc3ccccc3c2O)cc1CN1CCOCC1	inactive
COc1ccc(N2C(=O)CC(Sc3nc[nH]n3)C2=O)c(OC)c1 (stereo not given)	28.2 µM (active)
[O-][n+]1onc2c1CCc1nnc(-c3ccccc3)cc1-2	39.8 µM (active)
CC(C)N1C(=O)S/C(=C\c2ccc(-c3ccc(Cl)c(C(=O)O)c3)o2)C1=O	inactive
CC1CC(=NNC(=O)C2COc3ccccc3O2)CC(C)(C)C1 (stereo not given)	inactive

Reference: ChEMBL document CHEMBL1201862, “PubChem BioAssay data set” (2004)
